Calls of active or inactive are those of the source.

In assay [1] the test system is PRMT1 (protein arginine N-methyltransferase 1). Kind of assay: small molecules binding arginine methyltransferase PRMT1 – biochemical, small-molecule microarray, 635 nm fluorescence, primary screen (AID 1088).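 Further: binding of Prmt1 protein to compounds spotted on small-molecule microarray slides.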 Particulars: higher = more signal.
Assay [2] is described as follows: growth effects on S. cerevisiae YJM789 – YJM789 clinical isolate, OD600, 24 h, basal, primary screen (AID 1089).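 Further: growth of clinical yeast isolate S. cerevisiae YJM 789 seeded 1000 cells per well; test concentration not given here.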 To be noted: higher = more signal, called active from +8 up or from −8 down.
Assay [3] in a line: S. pombe growth modifiers, basal conditions – strain 972, OD600, 24 h, no modulator, primary screen (AID 1090).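 Further: basal condition with compound alone and no growth modifier present; test concentration not given here.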 To be noted: S. pombe 972 growth, higher = more signal, called active from +8 up or from −8 down.
Assay [4] can be described thus: budding yeast growth modifiers under rapamycin – strain BY4716, OD600, 96 h, primary screen (AID 1091). Further: test concentration not given here. Particulars: S. cerevisiae BY4716 + rapamycin, higher = more signal, called active from +8 up or from −8 down.
Assay [5] addresses Torsin-1A-interacting protein 2 (Homo sapiens) (UniProt Q8NFQ8). Kind of assay: small molecules binding lysate-expressed LULL1 – cell lysate, human LULL1 lysate, 635/667 nm fluorescence, primary screen (AID 1092).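 Further: probe is lysate of COS7 cells overexpressing human LULL1; score merges per-feature 667 nm fluorescence with signal-to-noise.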 To be noted: small-molecule microarray, hLULL1 lysate binding, 635 nm fluorescence; higher = more signal.
The nature of assay [6]: optical density change of DRC41 E. coli – strain DRC41, OD650, 24 h, E. coli filamentation project, primary screen (AID 1093).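 Further: MC1000 strain lacking acrAB efflux and sulA so SOS filamentation is blocked; test concentration not given here.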 To be noted: E. coli DRC41 growth, higher = more signal, called active from +8 up or from −8 down.
Assay [7] can be described thus: probe aLefty2 binding to arrayed compounds – biochemical, biotinylated probe, 635/667 nm fluorescence, primary screen (AID 1094).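 Further: score merges spot fluorescence near 667 nm with spot signal-to-noise ratio.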 To be noted: small-molecule microarray, higher = more signal.
Assay [8] concerns Noggin (protein binding on small-molecule microarray). Kind of assay: small molecules binding Noggin protein – biochemical, 635/667 nm fluorescence, primary screen (AID 1095).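 Further: score merges 667 nm feature fluorescence with signal to noise over triplicate slides.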 To be noted: 635 nm fluorescence, higher = more signal.
Assay [9] has as its target Neurogenic locus notch homolog protein 3 (Homo sapiens) (UniProt Q9UM47). Kind of assay: small molecules binding NOTCH3 protein – biochemical, 635/667 nm fluorescence, primary screen (AID 1096). Particulars: small-molecule microarray, 635 nm fluorescence, higher = more signal.
Assay [10] can be described thus: probe aEGFR binding to arrayed compounds – biochemical, biotinylated probe, 635/667 nm fluorescence, primary screen (AID 1097).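 Further: probe is a biotinylated anti-EGFR antibody binding compounds printed on slides; score combines fluorescence near 667 nm and signal to noise of each spot.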 Particulars: small-molecule microarray, higher = more signal.
Assay [11] deals with Plasmodium falciparum Sir2 (PF13_0152, Sir2A). Kind of assay: Plasmodium falciparum Sir2A binding compounds – biochemical, small-molecule microarray, 635 nm fluorescence, primary screen (AID 1098).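 Further: score merges spot fluorescence intensity with its signal-to-noise ratio.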 To be noted: fluorescence 635 nm, higher = more signal.
Assay [12] in a line: probe aDKK1 binding to arrayed compounds – biochemical, biotinylated probe, 635/667 nm fluorescence, primary screen (AID 1099).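 Further: score merges 667nm spot fluorescence with signal to noise across triplicate slides; reference of the scale not given here.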 To be noted: small-molecule microarray, higher = more signal.
A short description of assay [13]: probe aCHRDL2 binding to arrayed compounds – biochemical, biotinylated probe, 635/667 nm fluorescence, primary screen (AID 1100). Particulars: small-molecule microarray, higher = more signal.
Assay [14] is described as follows: change in splice reporter luminescence, either direction, cell-based, HEK293, spliceosome inhibition project, primary screen (AID 1101).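 Further: HEK293 cells carrying a splicing-competent luciferase reporter gene; test concentration not given here.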 To be noted: HEK293 splicing luciferase reporter, 24 h, higher = more signal, called active from +8 up or from −8 down. A general note: A reporter such as luciferase makes a cellular process visible.
The target of assay [15] is Fibroblast growth factor 10 (Homo sapiens) (UniProt O15520). Kind of assay: compounds binding fibroblast growth factor 10 – biochemical, small-molecule microarray, 635 nm fluorescence, primary screen (AID 1102). To be noted: FGF10 binding, fluorescence 635 nm, higher = more signal.
Sequence of Fibroblast growth factor 10 (Homo sapiens) (O15520 whole entry, looked up): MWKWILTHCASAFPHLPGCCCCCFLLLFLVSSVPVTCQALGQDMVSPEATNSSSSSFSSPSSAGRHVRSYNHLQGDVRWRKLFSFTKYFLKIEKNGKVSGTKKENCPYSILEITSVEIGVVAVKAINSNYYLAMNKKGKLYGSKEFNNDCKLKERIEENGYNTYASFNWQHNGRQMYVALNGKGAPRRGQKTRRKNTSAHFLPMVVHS
Assay [16] has as its system glycogen synthase kinase-3 (GSK3A per assay name; protocol says GSK3B). Kind of assay: compounds binding glycogen synthase kinase-3 – biochemical, small-molecule microarray, 635 nm fluorescence, GSK3A, primary screen (AID 1103). Further: the record names both GSK3A and GSK3B. To be noted: fluorescence 635 nm, higher = more signal.
For assay [17], the target named is Epidermal growth factor receptor (Homo sapiens) (UniProt P00533). Kind of assay: compounds binding epidermal growth factor receptor – biochemical, small-molecule microarray, 635 nm fluorescence, primary screen (AID 1104).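 Further: score merges 667 nm emission intensity with spot signal to noise over triplicate slides.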 To be noted: EGFR binding, higher = more signal.
Sequence of Epidermal growth factor receptor (Homo sapiens) (P00533 whole entry, looked up): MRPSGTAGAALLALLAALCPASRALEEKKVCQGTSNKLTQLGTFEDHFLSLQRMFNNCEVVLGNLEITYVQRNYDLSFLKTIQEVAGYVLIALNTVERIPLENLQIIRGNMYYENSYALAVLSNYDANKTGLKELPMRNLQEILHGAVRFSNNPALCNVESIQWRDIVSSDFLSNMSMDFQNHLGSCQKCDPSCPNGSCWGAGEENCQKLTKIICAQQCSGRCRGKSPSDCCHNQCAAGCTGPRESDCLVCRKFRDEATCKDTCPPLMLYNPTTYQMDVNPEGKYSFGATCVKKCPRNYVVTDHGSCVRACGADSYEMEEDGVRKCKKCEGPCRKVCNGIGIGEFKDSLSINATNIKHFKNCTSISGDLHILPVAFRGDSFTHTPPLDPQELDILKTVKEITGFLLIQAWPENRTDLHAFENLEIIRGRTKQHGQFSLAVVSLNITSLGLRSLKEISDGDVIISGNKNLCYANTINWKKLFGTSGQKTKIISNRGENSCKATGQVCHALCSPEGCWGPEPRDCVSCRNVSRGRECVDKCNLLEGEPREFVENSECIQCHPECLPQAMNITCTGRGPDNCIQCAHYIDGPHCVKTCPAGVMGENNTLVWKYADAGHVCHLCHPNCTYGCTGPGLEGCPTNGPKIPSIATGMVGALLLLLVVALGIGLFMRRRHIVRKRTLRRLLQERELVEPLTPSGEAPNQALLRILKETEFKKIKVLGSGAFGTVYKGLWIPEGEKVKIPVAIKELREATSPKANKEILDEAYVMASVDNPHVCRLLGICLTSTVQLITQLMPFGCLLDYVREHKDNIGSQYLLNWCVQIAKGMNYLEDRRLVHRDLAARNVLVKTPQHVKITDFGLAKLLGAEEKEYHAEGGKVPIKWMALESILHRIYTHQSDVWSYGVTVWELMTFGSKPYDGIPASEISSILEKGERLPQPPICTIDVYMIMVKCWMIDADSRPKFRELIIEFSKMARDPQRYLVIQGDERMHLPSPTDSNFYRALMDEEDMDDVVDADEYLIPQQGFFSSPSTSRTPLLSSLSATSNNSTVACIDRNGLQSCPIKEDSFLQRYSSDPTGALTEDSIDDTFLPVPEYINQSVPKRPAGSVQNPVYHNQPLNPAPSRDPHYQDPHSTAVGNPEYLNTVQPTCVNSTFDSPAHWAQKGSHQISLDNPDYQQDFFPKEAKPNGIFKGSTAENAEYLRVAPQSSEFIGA
Assay [18] has as its target Follistatin-related protein 3 (Homo sapiens) (UniProt O95633). Kind of assay: compounds binding follistatin-related protein 3 – biochemical, small-molecule microarray, 635 nm fluorescence, primary screen (AID 1105).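 Further: score merges emission near 667 nm and signal to noise per printed spot across three slides.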 Particulars: FSTL3 binding, higher = more signal.
Assay [19] deals with Dickkopf-related protein 1 (Homo sapiens) (UniProt O94907). Kind of assay: small molecules binding DKK1 protein – biochemical, small-molecule microarray, 635 nm fluorescence scan, primary screen (AID 1106).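 Further: score merges emission near 667 nm with signal to noise over three replicate slides.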 To be noted: higher = more signal.
Sequence of Dickkopf-related protein 1 (Homo sapiens) (O94907 whole entry, looked up): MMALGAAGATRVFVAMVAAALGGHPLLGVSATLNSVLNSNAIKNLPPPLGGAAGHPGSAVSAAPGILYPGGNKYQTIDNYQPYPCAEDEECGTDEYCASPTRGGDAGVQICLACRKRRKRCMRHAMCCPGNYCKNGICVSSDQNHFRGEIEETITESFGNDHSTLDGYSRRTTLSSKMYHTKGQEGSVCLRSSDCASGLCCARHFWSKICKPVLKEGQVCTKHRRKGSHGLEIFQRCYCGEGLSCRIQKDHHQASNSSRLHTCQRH
The subject of assay [20] is Inhibin beta A chain (activin A). Kind of assay: small molecules binding activin A – biochemical, small-molecule microarray, 635 nm fluorescence scan, primary screen (AID 1107).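 Further: mouse activin A protein probed at 4.33 µg/mL on printed slides; score merges bound-protein fluorescence near 667 nm with spot signal-to-noise.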 To be noted: INHBA, higher = more signal.

Sequence of Neurogenic locus notch homolog protein 3 (Homo sapiens) (Q9UM47 whole entry, looked up): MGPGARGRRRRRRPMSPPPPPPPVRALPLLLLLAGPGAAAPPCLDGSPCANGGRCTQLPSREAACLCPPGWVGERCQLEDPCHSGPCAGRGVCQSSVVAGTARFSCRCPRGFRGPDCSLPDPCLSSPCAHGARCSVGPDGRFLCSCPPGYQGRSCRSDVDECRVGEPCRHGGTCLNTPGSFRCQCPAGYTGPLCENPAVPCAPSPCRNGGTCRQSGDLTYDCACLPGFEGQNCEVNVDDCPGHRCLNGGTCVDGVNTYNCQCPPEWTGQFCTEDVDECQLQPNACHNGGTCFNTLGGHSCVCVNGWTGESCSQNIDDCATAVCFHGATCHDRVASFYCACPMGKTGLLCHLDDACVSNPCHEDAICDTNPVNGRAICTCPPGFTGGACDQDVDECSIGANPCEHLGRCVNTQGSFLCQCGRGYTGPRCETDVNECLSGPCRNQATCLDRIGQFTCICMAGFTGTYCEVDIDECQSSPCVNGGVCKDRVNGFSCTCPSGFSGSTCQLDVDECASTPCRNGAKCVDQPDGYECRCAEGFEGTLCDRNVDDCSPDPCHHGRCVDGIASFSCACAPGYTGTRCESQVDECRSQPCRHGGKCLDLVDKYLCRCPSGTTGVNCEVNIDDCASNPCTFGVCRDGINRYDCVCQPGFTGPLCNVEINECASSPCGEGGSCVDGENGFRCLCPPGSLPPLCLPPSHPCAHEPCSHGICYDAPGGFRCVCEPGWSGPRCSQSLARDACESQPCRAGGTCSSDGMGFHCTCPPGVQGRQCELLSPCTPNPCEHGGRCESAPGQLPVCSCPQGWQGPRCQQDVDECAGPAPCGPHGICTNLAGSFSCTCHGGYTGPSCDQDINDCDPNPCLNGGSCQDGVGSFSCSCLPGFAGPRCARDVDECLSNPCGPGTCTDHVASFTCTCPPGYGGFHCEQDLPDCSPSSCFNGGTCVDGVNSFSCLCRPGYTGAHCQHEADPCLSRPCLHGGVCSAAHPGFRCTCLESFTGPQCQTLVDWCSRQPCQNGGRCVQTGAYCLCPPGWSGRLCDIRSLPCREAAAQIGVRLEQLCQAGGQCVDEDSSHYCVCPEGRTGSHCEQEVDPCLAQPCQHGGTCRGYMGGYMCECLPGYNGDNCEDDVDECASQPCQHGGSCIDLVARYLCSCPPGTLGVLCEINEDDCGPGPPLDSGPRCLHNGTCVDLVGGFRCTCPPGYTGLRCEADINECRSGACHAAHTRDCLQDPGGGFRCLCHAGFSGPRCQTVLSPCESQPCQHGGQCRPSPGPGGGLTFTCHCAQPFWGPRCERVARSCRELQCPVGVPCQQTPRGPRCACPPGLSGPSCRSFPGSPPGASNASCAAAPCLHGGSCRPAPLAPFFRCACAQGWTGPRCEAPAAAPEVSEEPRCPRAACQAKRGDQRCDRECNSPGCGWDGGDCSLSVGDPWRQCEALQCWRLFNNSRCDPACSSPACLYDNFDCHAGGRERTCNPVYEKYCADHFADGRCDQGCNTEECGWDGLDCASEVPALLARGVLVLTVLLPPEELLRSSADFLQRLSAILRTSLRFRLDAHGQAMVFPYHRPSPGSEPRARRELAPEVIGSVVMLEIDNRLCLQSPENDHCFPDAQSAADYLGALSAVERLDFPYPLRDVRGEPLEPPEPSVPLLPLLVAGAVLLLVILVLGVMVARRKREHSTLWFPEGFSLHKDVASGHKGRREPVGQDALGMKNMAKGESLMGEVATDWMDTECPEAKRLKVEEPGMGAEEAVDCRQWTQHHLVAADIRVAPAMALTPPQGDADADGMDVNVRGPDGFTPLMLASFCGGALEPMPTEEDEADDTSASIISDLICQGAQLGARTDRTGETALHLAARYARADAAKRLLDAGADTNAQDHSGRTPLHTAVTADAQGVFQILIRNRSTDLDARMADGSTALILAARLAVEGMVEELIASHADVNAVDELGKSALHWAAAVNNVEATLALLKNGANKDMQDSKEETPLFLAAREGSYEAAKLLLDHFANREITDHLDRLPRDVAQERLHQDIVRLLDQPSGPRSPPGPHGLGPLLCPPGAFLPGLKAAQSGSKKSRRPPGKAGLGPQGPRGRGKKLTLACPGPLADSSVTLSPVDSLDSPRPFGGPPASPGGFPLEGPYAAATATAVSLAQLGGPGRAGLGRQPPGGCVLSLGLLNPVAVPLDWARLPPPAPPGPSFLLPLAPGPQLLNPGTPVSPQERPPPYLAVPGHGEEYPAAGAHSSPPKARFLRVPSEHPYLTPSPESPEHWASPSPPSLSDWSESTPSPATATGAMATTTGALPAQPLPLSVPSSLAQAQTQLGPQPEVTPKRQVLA
Sequence of Torsin-1A-interacting protein 2 (Homo sapiens) (Q8NFQ8 whole entry, looked up): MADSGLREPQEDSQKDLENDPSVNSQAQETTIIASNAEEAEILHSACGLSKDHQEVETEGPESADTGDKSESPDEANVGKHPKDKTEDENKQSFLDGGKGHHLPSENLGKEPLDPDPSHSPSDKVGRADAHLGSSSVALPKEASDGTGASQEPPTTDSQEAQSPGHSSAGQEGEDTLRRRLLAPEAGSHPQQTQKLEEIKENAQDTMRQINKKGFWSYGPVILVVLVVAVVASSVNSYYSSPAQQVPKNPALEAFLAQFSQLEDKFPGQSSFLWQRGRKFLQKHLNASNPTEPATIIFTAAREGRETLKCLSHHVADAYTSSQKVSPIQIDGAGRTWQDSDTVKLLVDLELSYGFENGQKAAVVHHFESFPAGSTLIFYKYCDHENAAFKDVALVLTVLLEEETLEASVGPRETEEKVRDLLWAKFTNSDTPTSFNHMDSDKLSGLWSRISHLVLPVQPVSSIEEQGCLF
Sequence of Follistatin-related protein 3 (Homo sapiens) (O95633 whole entry, looked up): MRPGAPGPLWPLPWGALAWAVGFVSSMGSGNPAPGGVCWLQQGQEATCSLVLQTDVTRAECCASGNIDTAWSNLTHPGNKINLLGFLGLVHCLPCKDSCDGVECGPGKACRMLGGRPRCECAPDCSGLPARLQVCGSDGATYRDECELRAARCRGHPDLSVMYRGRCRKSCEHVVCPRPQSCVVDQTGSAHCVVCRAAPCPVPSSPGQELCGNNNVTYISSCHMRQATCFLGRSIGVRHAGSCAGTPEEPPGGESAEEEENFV

Take `CO[C@H]1COC(=O)CC=C[C@H](C)[C@@H](OC)COC(=O)[C@@H](C)NC(=O)CC=C[C@@H]1C`: the composite z-score in assay [1] is 1.53; in assay [5], -1.92; in [7], -0.148; in [8], 1.54; in [9], 0.0946; in assay [10] it was -0.0727. Further, the composite z-score in assay [11] was 1.23; in [12], -0.377; in [13] it was -1.17; in assay [15], 0.447; in [16], 0.597; in assay [17] it was 1.27. Also, the figures for the composite z-score in assay [18], in assay [19] and in assay [20] were 1.44, 1.49 and 1.52, respectively. Moreover, the z-score in assay [2] was -1.02 (inactive); in assay [3], 0.0386 (inactive); in assay [4], -1.67 (inactive); in assay [6] it was -0.804 (inactive); in [14], -0.653 (inactive).

`C[C@H]1Cc2c(COc3ccccc3)nc3c(c2CO1)CN(CCOc1ccccc1)CC3`: the composite z-score in assay [1] was 1.56; in assay [5], 1.76; in assay [7] it was -0.0998; in assay [8], 0.216; in assay [9], 1.16; in assay [10] it was -0.0283. The composite z-score in assay [11] was 0.654; in assay [12], -0.133; in assay [13], -0.496; in assay [15], 1.03; in [16], 1.15; in [17] it was 0.5. Further, the composite z-score is 1.29 in [18], 0.538 in assay [19] and 0.298 in assay [20]. The z-score in [2] was -0.381 (inactive); in assay [3], -2.38 (inactive); in assay [4], -1.15 (inactive); in assay [6], 1.11 (inactive); in assay [14], -0.34 (inactive).

Take `C#CCCCON=C1C[C@@H](O)[C@@H](O)[C@@H]2[C@@H]3C(=O)N(Cc4ccccc4)C(=O)[C@@H]3CC[C@@H]12`: the composite z-score in [1] is -0.526; in assay [5] it was -0.569; in assay [7], -0.0409; in assay [8], 0.224; in assay [9] it was 0.0798; in assay [10], -0.14. Besides, the composite z-score in assay [11] was -0.596; in [12] it was -0.0538; in [13] it was 0.0175; in assay [15] it was -0.158; in assay [16] it was -0.287; in assay [17], 0.193. For the same compound, the composite z-score in assay [18] is -0.016; in [19], -0.211; in assay [20], 0.359. In addition, the z-score in assay [2] was -0.956 (inactive); in assay [3], -0.351 (inactive); in [4], -1.61 (inactive); in [6], 0.49 (inactive); in assay [14], 0.351 (inactive).

On to `Cc1ccc(S(=O)(=O)NC(CCc2ccccc2)CC(=O)C(C)(C)C)cc1` (stereo not given), for which the composite z-score in [1] worked out at 1.09; in assay [5], 0.69; in [7] it was 0.422; in assay [8], 0.409; in [9], 1.14; in assay [10], 0.045. Further, the composite z-score in assay [11] was 0.491; in [12], -0.32; in assay [13], -0.459; in assay [15] it was 0.465; in assay [16], 0.667; in assay [17], 0.589. Besides, the results for the composite z-score in assay [18], in assay [19] and in assay [20] were 0.758, 0.661 and -0.114, respectively. The z-score is -1.18 (inactive) in assay [2]; -1.76 (inactive) in [3]; 0.269 (inactive) in assay [4]; 0.361 (inactive) in assay [6]; -0.327 (inactive) in [14].

Consider `CCOC(=O)[C@H](Cc1ccccc1)NC(=O)CCC1CC(OC(=O)NCCc2ccc(F)cc2)CC2(CCCC(COC(=O)NCCc3ccc(Cl)cc3)O2)O1` (stereo not given in full), for which the composite z-score in assay [1] is 1.13; in assay [5] it was 1.83; in [7], -0.174; in [8] it was 0.658; in assay [9], 0.924; in [10], -0.0687. The composite z-score was 0.54 in [11]; -0.0724 in assay [12]; -0.379 in assay [13]; 0.319 in assay [15]; 0.691 in assay [16]; 0.401 in [17]. Also, the composite z-score came to 0.422 in assay [18], 0.555 in assay [19] and 0.018 in assay [20]. Besides, the z-score in assay [2] is 0.154 (inactive); in assay [3], 1.04 (inactive); in assay [4] it was 0.851 (inactive); in [6] it was 0.822 (inactive); in assay [14], -0.0219 (inactive).

`COC(=O)CC=C[C@@H](C)[C@@H](C=NO[C@@H](C)c1cn([C@H](CO)Cc2ccccc2)nn1)OC`: the composite z-score in [1] is 1.05; in [5], 0.579; in assay [7], -0.173; in assay [8], 0.719; in [9] it was 0.627; in assay [10], -0.114. Further, the composite z-score in assay [11] is 0.361; in [12], -0.435; in assay [13], -0.572; in assay [15] it was 0.229; in [16], 0.165; in assay [17] it was 0.523. The composite z-score was 0.31 in assay [18], 0.498 in assay [19] and -0.163 in assay [20]. Further, the z-score in assay [2] is -2.66 (inactive); in assay [3] it was -2.01 (inactive); in assay [4], -0.773 (inactive); in [6] it was -0.673 (inactive); in [14], -0.772 (inactive).
